This note sets out measurements from the supplement of paper PMC6992640.

Assay [1] deals with HCI01 (cells of a triple-negative basal-like breast cancer xenograft). Briefly: cell viability of combination (% of vehicle); higher = less cytotoxic. To be noted: 1 µM; 72 h; partner dose: 10 nM. The method, then:
(§1)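 PDX cells were treated for 72 h with each drug at 1 µM plus afatinib (10 nM; 1 µM for WHIM30). Luciferase viability is expressed as percent of vehicle.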

The subject of assay [2] is WHIM2 (cells of a triple-negative basal-like breast cancer xenograft). The description is as above. The note with it: 1 µM; 72 h; partner dose: 10 nM. How it is done: as §1

`CN(C)CC=CC(=O)Nc1cc2c(Nc3ccc(F)c(Cl)c3)ncnc2cc1OC1CCOC1.O=C(O)C=CC(=O)O.O=C(O)C=CC(=O)O` (stereo not given) [Afatinib dimaleate] + CN(C)C/C=C/C(=O)Nc1cc2c(Nc3ccc(F)c(Cl)c3)ncnc2cc1O[C@H]1CCOC1 [Afatinib]: the “cell viability of combination” value in assay [1] was determined as 50.8; in assay [2], 35.4.

Regarding `CNC(=O)c1cc(Oc2ccc(NC(=O)Nc3ccc(Cl)c(C(F)(F)F)c3)cc2)ccn1.Cc1ccc(S(=O)(=O)O)cc1` [Sorafenib Tosylate] + CN(C)C/C=C/C(=O)Nc1cc2c(Nc3ccc(F)c(Cl)c3)ncnc2cc1O[C@H]1CCOC1 [Afatinib], the “cell viability of combination” value came out at 46.6 in assay [1] and 42.4 in assay [2].

Regarding `CC(C)CC(NC(=O)C(CCc1ccccc1)NC(=O)CN1CCOCC1)C(=O)NC(Cc1ccccc1)C(=O)NC(CC(C)C)C(=O)C1(C)CO1` (stereo not given) [Carfilzomib (PR-171)] + CN(C)C/C=C/C(=O)Nc1cc2c(Nc3ccc(F)c(Cl)c3)ncnc2cc1O[C@H]1CCOC1 [Afatinib], the “cell viability of combination” value in assay [1] turned out to be 17.5; in assay [2], 26.7.

For the compound `Clc1ccc(COC(Cn2ccnc2)c2ccc(Cl)cc2Cl)c(Cl)c1.O=[N+]([O-])O` (stereo not given) [Miconazole Nitrate] + CN(C)C/C=C/C(=O)Nc1cc2c(Nc3ccc(F)c(Cl)c3)ncnc2cc1O[C@H]1CCOC1 [Afatinib], the “cell viability of combination” value in assay [1] came to 63.9; in assay [2], 52.2.

`Cl.OC(CNCC(O)C1CCc2cc(F)ccc2O1)C1CCc2cc(F)ccc2O1` (stereo not given) [Nebivolol] + CN(C)C/C=C/C(=O)Nc1cc2c(Nc3ccc(F)c(Cl)c3)ncnc2cc1O[C@H]1CCOC1 [Afatinib]: the “cell viability of combination” value in assay [1] stood at 47.1; in assay [2] it was 44.7.

For the compound `CC1=C(C(=O)OC(C)C)C(c2cccc([N+](=O)[O-])c2)C(C(=O)OC2CN(C(c3ccccc3)c3ccccc3)C2)=C(N)N1` (stereo not given) [Azelnidipine] + CN(C)C/C=C/C(=O)Nc1cc2c(Nc3ccc(F)c(Cl)c3)ncnc2cc1O[C@H]1CCOC1 [Afatinib], the “cell viability of combination” value in assay [1] was 56.7; in assay [2], 43.

`CN(C(=O)CN(CCO)CC(=O)N(C)C(C)(C)Cc1ccccc1)C(C)(C)Cc1ccccc1` [Oxethazaine] + CN(C)C/C=C/C(=O)Nc1cc2c(Nc3ccc(F)c(Cl)c3)ncnc2cc1O[C@H]1CCOC1 [Afatinib]: the results for the “cell viability of combination” value in assay [1] and in assay [2] were 49.1 and 41.4, respectively.

As for `CC(C)(C)c1ccc(C(=O)CCCN2CCC(OC(c3ccccc3)c3ccccc3)CC2)cc1` [Ebastine] + CN(C)C/C=C/C(=O)Nc1cc2c(Nc3ccc(F)c(Cl)c3)ncnc2cc1O[C@H]1CCOC1 [Afatinib], the “cell viability of combination” value was 48.2 in assay [1] and 50.3 in assay [2].

Take `Cn1cnc2c(F)c(Nc3ccc(Br)cc3F)c(C(=O)NOCCO)cc21` + CN(C)C/C=C/C(=O)Nc1cc2c(Nc3ccc(F)c(Cl)c3)ncnc2cc1O[C@H]1CCOC1 [Afatinib]: the figures for the “cell viability of combination” value in assay [1] and in assay [2] were 40.5 and 34.8, respectively.

As for `CC(C)CC(NC(=O)CNC(=O)c1cc(Cl)ccc1Cl)B(O)O` (stereo not given) + CN(C)C/C=C/C(=O)Nc1cc2c(Nc3ccc(F)c(Cl)c3)ncnc2cc1O[C@H]1CCOC1 [Afatinib], the results for the “cell viability of combination” value in assay [1] and in assay [2] were 37 and 94.3, respectively.

As to `CC(C)(C)NC(=O)C1CC2CCCCC2CN1CC(O)C(Cc1ccccc1)NC(=O)C(CC(N)=O)NC(=O)c1ccc2ccccc2n1.CS(=O)(=O)O` (stereo not given) [Saquinavir mesylate] + CN(C)C/C=C/C(=O)Nc1cc2c(Nc3ccc(F)c(Cl)c3)ncnc2cc1O[C@H]1CCOC1 [Afatinib], the figures for the “cell viability of combination” value in assay [1] and in assay [2] were 48.2 and 47.9, respectively.

On to `CCOC(=O)C1=C(COCCN)NC(C)=C(C(=O)OC)C1c1ccccc1Cl.O=S(=O)(O)c1ccccc1` (stereo not given) [Amlodipine Besylate] + CN(C)C/C=C/C(=O)Nc1cc2c(Nc3ccc(F)c(Cl)c3)ncnc2cc1O[C@H]1CCOC1 [Afatinib], for which the “cell viability of combination” value in assay [1] came out at 59.5; in assay [2], 51.7.

As to `CCOc1nc2cccc(C(=O)OC(C)OC(=O)OC3CCCCC3)c2n1Cc1ccc(-c2ccccc2-c2nn[nH]n2)cc1` (stereo not given) [Candesartan Cilexetil] + CN(C)C/C=C/C(=O)Nc1cc2c(Nc3ccc(F)c(Cl)c3)ncnc2cc1O[C@H]1CCOC1 [Afatinib], the “cell viability of combination” value in assay [1] amounted to 55.5; in assay [2] it was 50.8.

As to `CCCCCCCCCCCC1=C(O)C(=O)C=C(O)C1=O` [Embelin] + CN(C)C/C=C/C(=O)Nc1cc2c(Nc3ccc(F)c(Cl)c3)ncnc2cc1O[C@H]1CCOC1 [Afatinib], the results for the “cell viability of combination” value in assay [1] and in assay [2] were 52.9 and 42.9, respectively.

For `Cc1cccc(CN2CCN(C(c3ccccc3)c3ccc(Cl)cc3)CC2)c1.Cl.Cl` (stereo not given) [Meclizine 2HCl] + CN(C)C/C=C/C(=O)Nc1cc2c(Nc3ccc(F)c(Cl)c3)ncnc2cc1O[C@H]1CCOC1 [Afatinib], the “cell viability of combination” value in assay [1] was 65.4; in assay [2] it was 53.1.

Regarding `COc1cc(Nc2c(C#N)cnc3cc(OCCCN4CCN(C)CC4)c(OC)cc23)c(Cl)cc1Cl` [Bosutinib (SKI-606)] + CN(C)C/C=C/C(=O)Nc1cc2c(Nc3ccc(F)c(Cl)c3)ncnc2cc1O[C@H]1CCOC1 [Afatinib], the “cell viability of combination” value in assay [1] was determined as 40.3; in assay [2] it was 38.

Regarding `Oc1c(Cl)cc(Cl)c2cccnc12` [Chloroxine] + CN(C)C/C=C/C(=O)Nc1cc2c(Nc3ccc(F)c(Cl)c3)ncnc2cc1O[C@H]1CCOC1 [Afatinib], the results for the “cell viability of combination” value in assay [1] and in assay [2] were 56.1 and 45.9, respectively.

With `Cl.Cl.O=C1c2c(O)ccc(O)c2C(=O)c2c(NCCNCCO)ccc(NCCNCCO)c21` [Mitoxantrone HCl] + CN(C)C/C=C/C(=O)Nc1cc2c(Nc3ccc(F)c(Cl)c3)ncnc2cc1O[C@H]1CCOC1 [Afatinib], the “cell viability of combination” value in assay [1] amounted to 61.6; in assay [2], 13.5.

With `C=CC(=O)Nc1cc(Nc2nccc(-c3cn(C)c4ccccc34)n2)c(OC)cc1N(C)CCN(C)C` + CN(C)C/C=C/C(=O)Nc1cc2c(Nc3ccc(F)c(Cl)c3)ncnc2cc1O[C@H]1CCOC1 [Afatinib], the “cell viability of combination” value in assay [1] is 40; in assay [2], 34.9.

Regarding `CC(C)c1nc(N(C)S(C)(=O)=O)nc(-c2ccc(F)cc2)c1C=CC(O)CC(O)CC(=O)[O-].CC(C)c1nc(N(C)S(C)(=O)=O)nc(-c2ccc(F)cc2)c1C=CC(O)CC(O)CC(=O)[O-].[Ca+2]` (stereo not given) [Rosuvastatin Calcium] + CN(C)C/C=C/C(=O)Nc1cc2c(Nc3ccc(F)c(Cl)c3)ncnc2cc1O[C@H]1CCOC1 [Afatinib], the “cell viability of combination” value is 51.4 in assay [1] and 44.2 in assay [2].

In the case of `CCc1cnn2c(NCc3ccc[n+]([O-])c3)cc(N3CCCCC3CCO)nc12` (stereo not given) + CN(C)C/C=C/C(=O)Nc1cc2c(Nc3ccc(F)c(Cl)c3)ncnc2cc1O[C@H]1CCOC1 [Afatinib], the “cell viability of combination” value in assay [1] was 25.6; in assay [2] it was 16.4.

For the compound `CCOC(=O)c1c(CSc2ccccc2)n(C)c2cc(Br)c(O)c(CN(C)C)c12.Cl` [Arbidol HCl] + CN(C)C/C=C/C(=O)Nc1cc2c(Nc3ccc(F)c(Cl)c3)ncnc2cc1O[C@H]1CCOC1 [Afatinib], the results for the “cell viability of combination” value in assay [1] and in assay [2] were 55.3 and 45.2, respectively.

As for `CCc1c(Cl)c(O)c(Cl)c(O)c1C(=O)OC1C(C)OC(OCC2=CC=CCC(O)C(C)=CC(CC)C(OC3OC(C)(C)C(OC(=O)C(C)C)C(O)C3O)C(C)=CC(C)=CCC(C(C)O)OC2=O)C(OC)C1O` (stereo not given) [Fidaxomicin] + CN(C)C/C=C/C(=O)Nc1cc2c(Nc3ccc(F)c(Cl)c3)ncnc2cc1O[C@H]1CCOC1 [Afatinib], the “cell viability of combination” value is 56.2 in assay [1] and 51.9 in assay [2].

As for `CSc1ccc2c(c1)N(CCC1CCCCN1C)c1ccccc1S2.Cl` (stereo not given) [Thioridazine HCl] + CN(C)C/C=C/C(=O)Nc1cc2c(Nc3ccc(F)c(Cl)c3)ncnc2cc1O[C@H]1CCOC1 [Afatinib], the “cell viability of combination” value came to 61.8 in assay [1] and 47.4 in assay [2].

For `COc1ncc(-c2ccc3nccc(-c4ccnnc4)c3c2)cc1NS(=O)(=O)c1ccc(F)cc1F` + CN(C)C/C=C/C(=O)Nc1cc2c(Nc3ccc(F)c(Cl)c3)ncnc2cc1O[C@H]1CCOC1 [Afatinib], the figures for the “cell viability of combination” value in assay [1] and in assay [2] were 28.7 and 15.7, respectively.

In the case of `CCC(=C(c1ccccc1)c1ccc(OCCN(C)C)cc1)c1ccccc1.O=C(O)CC(O)(CC(=O)O)C(=O)O` [Tamoxifen Citrate] + CN(C)C/C=C/C(=O)Nc1cc2c(Nc3ccc(F)c(Cl)c3)ncnc2cc1O[C@H]1CCOC1 [Afatinib], the “cell viability of combination” value in assay [1] was determined as 65; in assay [2], 51.

For `C[C@H]1O[C@@H](O[C@H]2[C@@H](O)C[C@H](O[C@H]3[C@@H](O)C[C@H](O[C@H]4CC[C@@]5(C)[C@H](CC[C@@H]6[C@@H]5C[C@@H](O)[C@]5(C)[C@@H](C7=CC(=O)OC7)CC[C@]65O)C4)O[C@@H]3C)O[C@@H]2C)C[C@H](O)[C@@H]1O` [Digoxin] + CN(C)C/C=C/C(=O)Nc1cc2c(Nc3ccc(F)c(Cl)c3)ncnc2cc1O[C@H]1CCOC1 [Afatinib], the “cell viability of combination” value in assay [1] was determined as 27.8; in assay [2], 61.3.

For `COc1cccc2c1C(=O)c1c(O)c3c(c(O)c1C2=O)CC(O)(C(=O)CO)CC3OC1CC(N)C(O)C(C)O1.Cl` (stereo not given) [Epirubicin HCl] + CN(C)C/C=C/C(=O)Nc1cc2c(Nc3ccc(F)c(Cl)c3)ncnc2cc1O[C@H]1CCOC1 [Afatinib], the “cell viability of combination” value is 58 in assay [1] and 10.2 in assay [2].

Consider `COCCOC(=O)C1=C(C)NC(C)=C(C(=O)OCC=Cc2ccccc2)C1c1cccc([N+](=O)[O-])c1` (stereo not given) [Cilnidipine] + CN(C)C/C=C/C(=O)Nc1cc2c(Nc3ccc(F)c(Cl)c3)ncnc2cc1O[C@H]1CCOC1 [Afatinib], for which the figures for the “cell viability of combination” value in assay [1] and in assay [2] were 48.9 and 40.4, respectively.

Consider `O=C(c1ccc(F)c(F)c1Nc1ccc(I)cc1F)N1CC(O)(C2CCCCN2)C1` (stereo not given) [Cobimetinib] + CN(C)C/C=C/C(=O)Nc1cc2c(Nc3ccc(F)c(Cl)c3)ncnc2cc1O[C@H]1CCOC1 [Afatinib], for which the figures for the “cell viability of combination” value in assay [1] and in assay [2] were 42.2 and 27, respectively.
